Inconclusive results are not listed. Activity calls are given as the source filed them. Rule for the calls: active = hit-call score of the fitted dose curve at least 0.9, where 1 is the maximum; inconclusive = response in the unintended direction; inactive = score below 0.9.
Assay: ACEA_AR_agonist_AUC_viability: ACEA Biosciences xCELLigence Real-Time Cell Analysis on Androgen Receptor Agonism for Viability (AID 2283775);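 for AC50: viability read 80 hours after compound addition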
Summary of the method: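 Viability endpoint from xCELLigence impedance in 22Rv1 prostate cells at 80 h. Eight-point series, 100 uM maximum final.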

Structure (SMILES)	AC50	outcome
CC(C)N(C(=O)CCl)c1ccccc1	24.2 µM (active)	
N#CCC#N		inactive
O=S1OC[C@@H]2[C@H](CO1)[C@]1(Cl)C(Cl)=C(Cl)[C@@]2(Cl)C1(Cl)Cl (stereo partly specified)		inactive
Cc1cc(Cl)ccc1OCCCC(=O)O		inactive
O=[N+]([O-])c1ccccc1O		inactive
CNC(=O)O/N=C/C(C)(C)S(C)(=O)=O		inactive
O=C(O)COc1ccc(Cl)cc1		inactive
O=C1c2ccccc2C(=O)C1C(=O)C(c1ccccc1)c1ccc(Cl)cc1 (stereo unspecified)	26.7 µM (active)	
C=CC(Cl)CCl (stereo unspecified)		inactive
CCCSP(=S)(OCC)Oc1ccc(SC)cc1 (stereo unspecified)		inactive
CC(=Cc1ccccc1)[N+](=O)[O-]	13.5 µM (active)	
CCOP(=S)(OCC)O/N=C(\C#N)c1ccccc1		inactive
O=C(NC(=O)c1c(F)cccc1F)Nc1cc(Cl)c(OC(F)(F)C(F)C(F)(F)F)cc1Cl (stereo unspecified)	5.54 µM (active)	
COCCl		inactive
O=C(CCl)Nc1ccccc1	24.5 µM (active)	
Cc1cc(Cl)ccc1OC(C)C(=O)O (stereo unspecified)		inactive

Assay: ACEA_AR_antagonist_AUC_viability: ACEA Biosciences xCELLigence Real-Time Cell Analysis on Androgen Receptor Antagonism for Viability (AID 2283776);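 note: area under impedance growth curve at 80 h after dosing as viability; hits lower the growth signal relative to DMSO meaning cytotoxicity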
Summary of the method: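 22Rv1 human prostate cancer cells were seeded on electrode plates, monitored overnight, then exposed to eight 1:4 dilutions from 100 uM final. Impedance-based growth kinetics at 80 h gave an AUC viability endpoint normalized to DMSO.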

Structure (SMILES)	outcome	AC50
Oc1c(Br)cc(Br)cc1Br	inactive	
CC(C)N(C(=O)CCl)c1ccccc1		16.6 µM (active)
CCC[CH2][Sn]([CH2]CCC)([CH2]CCC)[CH2]CCC		29.9 µM (active)
N#CCC#N	inactive	
O=C(NC(=O)c1c(F)cccc1F)Nc1ccc(Cl)cc1	inactive	
O=S1OC[C@@H]2[C@H](CO1)[C@]1(Cl)C(Cl)=C(Cl)[C@@]2(Cl)C1(Cl)Cl (stereo partly specified)	inactive	
Cc1cc(Cl)ccc1OCCCC(=O)O	inactive	
O=CCCl	inactive	
CNC(=O)O/N=C/C(C)(C)S(C)(=O)=O	inactive	
Cc1cc(Cl)ccc1O	inactive	
O=C1c2ccccc2C(=O)C1C(=O)C(c1ccccc1)c1ccc(Cl)cc1 (stereo unspecified)		24.6 µM (active)
CC(C)=CC1C(C(=O)OCc2cccc(Oc3ccccc3)c2)C1(C)C (stereo unspecified)	inactive	
C=CC(Cl)CCl (stereo unspecified)		4.53 µM (active)
O=S1(=O)OC(c2cc(Br)c(O)c(Br)c2)(c2cc(Br)c(O)c(Br)c2)c2ccccc21	inactive	
CC(=Cc1ccccc1)[N+](=O)[O-]		6.31 µM (active)
O=C(NC(=O)c1c(F)cccc1F)Nc1cc(Cl)c(OC(F)(F)C(F)C(F)(F)F)cc1Cl (stereo unspecified)		5.68 µM (active)
COC(=O)Nc1cccc(OC(=O)Nc2cccc(C)c2)c1	inactive	
COCCl	inactive	
O=C(CCl)Nc1ccccc1		12.7 µM (active)
O=C(CBr)c1ccc(O)cc1	inactive	

Source: PubChem BioAssay (EPA / NIEHS)
